Measurements reported in the supplement of paper PMC6555819.

Tests used:
Assay in all cases: PBM binding z-score (relative to random genomic background probes); higher = stronger binding; sequences stand for … in GC…GCGATTGACAGCGTAGAATGAAGG
[1] = test system: PPARg:RXRa DBDmut IVT, anti-RXR (DBD mutation: RXRa K156A/R161A, NR concentration 270 nM, RXRa partner concentration 90 nM)
Summary of the method: (§1)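 Antibodies against each partner of ligand-free nuclear receptor dimers (one per run) detected binding on custom Agilent 4×180K protein-binding microarrays after 1 h incubation. The double-stranded probes had 34-nt variable regions carrying direct-repeat seeds, single-nucleotide variants, half-site ablations and random human genomic background sequences. Binding z-scores, from regression-normalized fluorescence, use the random background probes as reference.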

[2] = test system: PPARg:RXRa IVT, anti-PPARg (NR concentration 270 nM, RXRa partner concentration 90 nM)
Summary of the method: as §1

[3] = test system: PPARg DBDmut:RXRa IVT, anti-PPARg (DBD mutation: PPARg1 K132A/R137A, NR concentration 270 nM, RXRa partner concentration 90 nM)
Summary of the method: as §1

[4] = test system: PPARg DBDmut IVT, anti-PPARg (DBD mutation: PPARg1 K132A/R137A, NR concentration 270 nM)
Summary of the method: as §1

[5] = test system: PPARg homodimer (NR concentration 180 nM)
Summary of the method: as §1

[6] = test system: PXR:RXRa (NR concentration 270 nM, RXRa partner concentration 90 nM)
Summary of the method: as §1

[7] = test system: PXR homodimer (NR concentration 270 nM)
Summary of the method: as §1

[8] = test system: RARa:RXR (NR concentration 270 nM, RXRa partner concentration 90 nM)
Summary of the method: as §1

[9] = test system: RARa homodimer (NR concentration 270 nM)
Summary of the method: as §1

[10] = test system: RARb:RXRa (NR concentration 270 nM, RXRa partner concentration 90 nM)
Summary of the method: as §1

Sequence | PBM binding z-score [1] | PBM binding z-score [2] | PBM binding z-score [3] | PBM binding z-score [4] | PBM binding z-score [5] | PBM binding z-score [6] | PBM binding z-score [7] | PBM binding z-score [8] | PBM binding z-score [9] | PBM binding z-score [10]
ATCGAAAGGTCGTGAGGTGAGTAAACAGAAAGGC | 0.111 | 2.34 | 1.06 | 0.746 | 1.39 | 2.84 | 0.0266 | 4.08 | 0.931 | 3.94
ACTAGCAGGCCAAGTTTGGCTCACTCAAACAAAG | 0.281 | 0.0532 | -0.751 | -1.04 | -0.78 | -0.576 | -0.582 | -0.454 | -0.674 | 0.218
CCTATTAGTTGACCATAAGGGCAAGCGAAGCTCG | 0.132 | 0.158 | -0.0196 | 0.32 | 1.47 | 0.536 | 0.56 | 0.913 | 1.9 | 1.65
CAAACTCGGTCACCGGAAGGTCAAAGTCCGCATG | 4.82 | 5.21 | 0.644 | 0.562 | 4.4 | 4.75 | 1.84 | 5.66 | 1.31 | 4.61
TCGCCTAGGTCATTGGGCCAGTATAGTACGCATC | 3.09 | 3.38 | -0.283 | -0.432 | 1.52 | 1.74 | 0.00603 | 2.24 | -0.44 | 3.66
TCGAGTAGGTTACCAATGGGGCATACAGCTTTCT | 3.13 | 3.01 | -0.185 | -0.3 | -0.0294 | 0.327 | -0.38 | 0.453 | -0.62 | 0.89
ATCGAAAGGTCGTGCGGTGAGTATACAGAAAGGC | 0.148 | 1.68 | 0.719 | 0.4 | 3.06 | 3.2 | 0.322 | 3.75 | 0.484 | 3.7
CGTCCAAGGTCAATGCTAGGTCAGCGAAAGCATT | 3.48 | 4.11 | 0.86 | 0.428 | 7.14 | 4.98 | 1.31 | 6.26 | 1.36 | 5.17
CGCCAAAGTTCAACTAAGGTAACGTAAAGCACGC | 0.771 | 1.55 | 0.546 | 0.253 | 3.81 | 5.66 | 5.04 | 4.28 | 2.96 | 5.16
GCTTGCGGGTCAAAGGTTATAGCATGAATAGAAT | 6.08 | 6.75 | 0.506 | 0.0418 | 2.11 | 6.07 | 0.118 | 7.94 | 0.537 | 4.53
CTCCCAAGGTGAACAAGGTCGTTGATTACTATTC | 1.99 | 2.07 | -0.441 | -0.154 | 0.903 | 2.42 | 1.92 | 2.14 | -0.0783 | 2.03
CCTAGCAGGCCAGGGTGACTCAAGCATTTCGCTT | 0.555 | 0.0938 | -1.83 | -1.19 | -0.646 | -0.537 | -0.777 | -0.0885 | -0.299 | 0.148
CCGACTGGCGCATAAGGTTACCATAAGCCAGCCC | -0.22 | -0.617 | -0.674 | -0.756 | 0.0825 | 0.285 | -0.103 | 0.776 | 0.248 | 0.721
TGAATGAGCTTAAAGATCAGGGAACGTGGCGTCG | -0.909 | -0.722 | -0.0715 | -0.43 | -0.49 | -0.508 | -0.697 | -0.284 | -0.372 | -0.351
GCATATAGGTAATACAAGGTTAAAGTCCGATTGT | 4.38 | 3.23 | 0.799 | 0.913 | 1.39 | 2.6 | 0.613 | 2.53 | 0.428 | 0.87
CCTTACGGGTCACTCCAGGTTATTGCATCGGAGT | 2.64 | 3.54 | 0.677 | 1.01 | 2.9 | 5.46 | 0.3 | 4.02 | 1.23 | 3.56
TCTGCTAGGTCAGTTGGTTAGCTAACGAGCTGCC | 2.45 | 2.82 | -0.493 | -0.0218 | -0.654 | 0.251 | -0.819 | 0.432 | -1.34 | 3.29
CATAGAGGGTCAGCTAGGCCAGAGTAGGGACGGC | 1.42 | 2.21 | 0.395 | 0.25 | 1.26 | 1.2 | -0.122 | 1.9 | -0.0533 | 3.82
CCTTACGGGTCAAGGTTAGAGCACGGGTGGTACG | 1.69 | 3.34 | 0.826 | 0.266 | 2.42 | 3.08 | -0.133 | 3.92 | 0.744 | 4.13
TCTAATTGGTCAAAGGTCACACACTCGAAATGCG | 3.57 | 6.22 | 4.31 | 4.82 | 12.2 | 6.35 | 1.5 | 7.91 | 5.86 | 5.27
CGTCCAAGGTCAAAGGTCAGTGAGGAGATGACGG | 4.27 | 5.57 | 0.435 | -0.522 | 6.24 | 7.08 | 2.54 | 8.87 | 5.49 | 5.85
GCAGACAGGTGAAACGCAGGTAACCCAGGGTGGC | 0.158 | 0.862 | -0.147 | -0.879 | -0.777 | -0.365 | -0.8 | 0.305 | -1.34 | 0.601
TCTTGTAGGTCAACAGGAGGTTAAGAAAGATCGA | 6.99 | 8.17 | 2.81 | 3.87 | 2.63 | 3.9 | -0.245 | 4.71 | 0.468 | 4.57
